Compound activity: PubChem, several laboratories
Gli-Sufu antag: Gli-Sufu pathway antagonism; Sufu-KO-LIGHT fibroblasts, Gli luciferase reporter luminescence; inhibition, % at 5 µM; hit rate 0.74% among 340,000;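 active means inhibition above about 55%, limit read from the data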
SRC2 inh: inhibits human steroid receptor coactivator 2 | Q15596 | HEK293 GAL4-SRC2 luciferase reporter, luminescence | inhibition, % at 9 µM | hit rate 0.17% among 370,000;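 active means inhibition above the mean inhibition of all tested compounds plus 3 SD, set per campaign, cut at about 52% in these data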
NCOA3 inh: inhibits human SRC3 coactivator; Q9Y6Q9; HEK293 GAL4-SRC3 luciferase reporter, luminescence; inhibition, % at 3.6 µM; hit rate 0.17% among 360,000;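 active means inhibition above a per-campaign cutoff, the mean of all compounds plus 3 SD, cut at about 60% in these data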;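 further: higher means less SRC3-driven luciferase light from the GAL4 reporter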
NCOA1 inh: human NCOA1 inhibition | Q15788 | HEK293 GAL4-SRC1 luciferase reporter, luminescence | inhibition, % at 3.6 µM | hit rate 0.12% among 360,000 | AID 588354;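 active means inhibition above the campaign mean plus 3 SD, with each screening campaign given its own cutoff, cut at about 60% in these data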
Shn3 3UTR inh: reduces Shn3 3'UTR luciferase signal in osteoblasts; Clone20 osteoblast Shn3 3'UTR firefly luciferase, 24 h; inhibition, % at 12.5 µM; hit rate 0.52% among 360,000;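 active means mean inhibition of at least 75% with every replicate also reaching 75%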
NR5A2 inv ag: inverse agonists of human LRH-1 (NR5A2); O00482; HEK293T StAR-luciferase reporter, LRH-1 transfected, 24 h; inhibition, % at 3.6 µM; hit rate 0.13% among 360,000;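 active means inhibition above the mean inhibition of all tested compounds plus 3 SD, cut at about 73% in these data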
A number is an active result; - = inactive; . = no result shown; ! = not active in a repeat. Only some compounds are listed: those with a hit (about 1.1% of all), similar ones and a draw of the others.

SMILES	Gli-Sufu antag	SRC2 inh	NCOA3 inh	NCOA1 inh	Shn3 3UTR inh	NR5A2 inv ag
CC(NNC(=S)N1CCN(c2ccccn2)CC1)c1nccc2ccccc12 (stereo unspecified)	93	-	-	-	93	-
COc1cccc(/C=C/C(=O)OCC(=O)N2CCCC2)c1OC	-	-	86.0	-	-	-
COc1ccccc1CNS(=O)(=O)c1ccc(-c2cnc(C3CC3)o2)cc1	-	-	-	-	-	-
COC(=O)[C@]12C[C@H](CC(=O)NCC3CCCCC3)C(=O)N(Cc3ccco3)C1=C[C@H](COCc1ccccc1)O[C@@H]2C	.	-	.	.	.	.
COc1ccccc1OCC(O)Cn1c(=N)n(Cc2ccccc2)c2ccccc21 (stereo unspecified)	-	-	-	-	87	-
C/C(=N\Nc1ccc(Cl)c(C(=O)O)c1)c1ccccn1	-	-	-	-	-	-
COc1ccc(S[C@]2(C(=O)N3CCN(C(C)=O)CC3)CC(=O)N(S(=O)(=O)c3ccc(F)cc3)[C@@H]2c2ccc(OC)cc2)cc1	.	-	.	.	.	.
C#CCNC(=O)C[C@H]1C[C@@]2(C(=O)OC)C(=C[C@H](COCc3ccccc3)O[C@@H]2C)N(Cc2ccccc2)C1=O	.	-	.	.	.	.
Cc1ccc2[nH]c3c(c2c1)CCCC3NC(=O)CCl (stereo unspecified)	-	.	77	77	-	89
CC(C)(C)N(NC(=O)Nc1ccc(Cl)c(Cl)c1)C(=O)c1ccccc1	-	-	-	-	-	-
Cn1cnc([N+](=O)[O-])c1S(=O)(=O)Oc1ccc(Cl)cc1	-	-	-	-	93	-
CN(CCOc1ccc(Cl)cc1)C(=O)c1cccc(S(=O)(=O)N2CCN(Cc3ccccc3)CC2)c1	-	-	-	-	91	-
Brc1ccc(-c2csc(N3CCOCC3)n2)cc1	-	-	-	-	-	-
CCn1c(C)cc(C(=O)CN2C(=O)c3ccccc3S2(=O)=O)c1C	64	-	-	-	-	-
CC1Cc2cc(-c3csc(NC(=O)Cc4cccs4)n3)ccc2N1S(C)(=O)=O (stereo unspecified)	-	-	63.6	-	-	-
CCCCN1C=CC(=C2C(=O)c3ccccc3C2=O)C=C1	.	76	-	-	91	-
OCCCNc1ncnc2sc(-c3ccccc3)cc12	-	-	-	-	-	-
O=[N+]([O-])c1cc(S(=O)(=O)NCCN2CCOCC2)ccc1Sc1nnnn1-c1ccccc1	-	-	-	-	-	-
O=C(N/N=C/c1ccccn1)c1cc(-c2ccc(Br)cc2)nc2ccccc12	72	-	-	-	-	-
Cc1nn(CCC(=O)NNC(=O)Nc2ccc(F)cc2)c(C)c1[N+](=O)[O-]	.	-	.	.	.	.
O=C(CCCOc1ccc(Cl)cc1Cl)Nc1ccccc1C(=O)O	-	-	-	-	-	-
Cc1ccc(C(C)C)c(OCc2ccc(C(=O)N/N=C/c3ccc(O)cc3O)cc2)c1	-	64	70	67	92	-
CCOc1ccc(N(CC(=O)Nc2ccc(C)cc2)S(=O)(=O)c2c(C)noc2C)cc1	-	-	-	-	-	-
CC[C@@H](C)[C@H](CNC)NC[C@@H](Cc1cccc2ccccc12)NCCc1cccc(C(F)(F)F)c1	-	-	-	-	97.3	-
Cc1ccc2c(c1)c(C1=c3ccccc3=NC1=O)c(O)n2C	-	-	-	-	96.4	-
SMILES	Gli-Sufu antag	SRC2 inh	NCOA3 inh	NCOA1 inh	Shn3 3UTR inh	NR5A2 inv ag
Cc1[nH]c2ccc(F)cc2c1CCN(Cc1ccncc1)C(=S)Nc1cccc(F)c1	-	-	-	-	-	-
Cc1ccc(CNC(=O)CSc2c3c(nc4ccc(Cl)cc24)CCCC3)o1	-	-	-	-	84	-
Cc1ccc(C)c(NC(=O)CN(C)C(=O)c2cccc(S(=O)(=O)N3CCN(Cc4ccccc4)CC3)c2)c1	-	-	-	-	87	-
COP(=O)(O)C(Cc1ccccc1)NC(=O)OCc1ccccc1 (stereo unspecified)	.	-	.	.	.	.
Cc1[nH]c2ccccc2c(=O)c1C(=O)/C=C/c1ccccc1	-	65	72	64	-	-
C[C@H]1CCCC(=O)N[C@@H](c2ccccc2)[C@@H](C)CCCC(=O)N[C@H]1c1ccccc1	.	-	.	.	.	.
CCN(CC)c1nc(C=Cc2ccc(N(C)C)cc2)c2nccnc2n1	.	66	-	-	-	-
COc1ccc(C(=O)/C=C/C(=O)N(CC(=O)NC2CCCCC2)Cc2ccccc2OC)c(O)c1	-	-	-	-	-	-
CCc1ccc(Nc2n[n+](-c3ccccc3)c(-c3cccc(C)c3)s2)cc1	70	-	-	-	-	-
Cc1c(C#N)c(NC(=O)CCl)n(Cc2ccc(F)cc2)c1C	-	-	-	-	-	-
O=C(N/N=C/c1ccccn1)c1cc(-c2ccc(Cl)cc2)nc2ccccc12	89	-	-	-	-	-
CC(C)(C)c1ccc(-c2nnc3sc(COc4ccccc4)nn23)cc1	.	-	.	.	.	.
CC(C)Cc1nnc(NC(=O)CC(=O)Nc2ccccc2C(=O)O)s1	-	-	-	-	-	-
CCCN(CCC)c1ncnc2nc[nH]c12	-	-	65	-	-	-
CCOC(=O)C1CCN(C(=O)CCc2c(C)nc3cc(-c4ccccc4)nn3c2C)CC1	-	-	-	-	-	-
COc1ccccc1NS(=O)(=O)c1ccc(-c2cnc(C3CC3)o2)cc1	-	-	-	-	-	-
O=[N+]([O-])c1c(Nc2ccc(O)cc2)cc(Cl)c2nonc12	-	-	-	-	94.8	-
CN(C)c1ccc(NC2=C(Cl)C(=O)c3ccccc3C2=O)cc1	-	-	-	-	98	-
C/C(=C\CNc1ncnc2nc[nH]c12)CO	-	-	-	-	-	-
Cc1c(NC(=O)C2CCCN(S(=O)(=O)c3ccccc3[N+](=O)[O-])C2)c(=O)n(-c2ccccc2)n1C (stereo unspecified)	.	-	.	.	.	.
CCCCCC(=O)NC1CCCCN(Cc2ccc(Cl)cc2)C1=O (stereo unspecified)	.	-	.	.	.	.
CCN1CCN(CCOc2ccc(Cl)cc2)CC1	-	-	-	-	-	-
O=C(Nc1ccc(OC(F)(F)F)cc1)Nc1c(-c2ccc(F)cc2)nc2ncccn12	.	-	.	.	.	.
O=C(NCc1ccc(F)cc1)C1CCN(S(=O)(=O)c2ccc3c(c2)OCCCO3)CC1	-	-	-	-	-	-
CC(=O)c1ccc(N2CCN(c3ncc(C(F)(F)F)cc3Cl)CC2)cc1	-	-	-	-	-	-
O=C1NCCOC(=O)[C@@H](Cc2ccc(F)cc2)CC/C=C/C[C@@H]1CC(=O)N(CCO)Cc1ccccc1	-	-	-	-	91	-
CCN(CC)C(=O)CC[C@@H]1CC[C@]2(CCCN(Cc3ccncc3)C2)O1	.	-	.	.	.	.
